Records with an inconclusive call do not appear. Calls of active or inactive are those of the source. The call rests on the fitted dose curve; in most records, active means well fitted activation curve with a large enough effect; inconclusive means small, poorly fitted or top-dose-only effect; inactive means no such curve, though single readings can be large or run the other way.

For the test, the target named is D(1A) dopamine receptor (Homo sapiens) (UniProt P21728). Nature of the test: HTS Assay for Allosteric Agonists of the Human D1 Dopamine Receptor: Primary Screen for Potentiators (AID 488982). The following applies: HEK293 T-REx D1 inducible cells, calcium flux, kinetic fluorescence; series mostly up to 8.37 µM. The text has this: Dopamine receptors (DARs) are involved in the etiology and/or therapy of a number of neuropsychiatric and endocrine disorders. For instance, all receptor-based antiparkinsonian drugs work via stimulating the […] DAR subtype whereas all FDA-approved antipsychotic agents are antagonists of this receptor. […] There are three different types of allosteric modulators that we are seeking, two of which will stimulate or augment receptor signaling, allosteric agonists and potentiators, while the third, allosteric antagonists, will attenuate receptor signaling. The present primary screening assay measures compound agonism by tracking calcium flux in a […], inducible Hek293 Trex D1 cell line.
Sequence of D(1A) dopamine receptor (Homo sapiens) (P21728 whole entry, looked up): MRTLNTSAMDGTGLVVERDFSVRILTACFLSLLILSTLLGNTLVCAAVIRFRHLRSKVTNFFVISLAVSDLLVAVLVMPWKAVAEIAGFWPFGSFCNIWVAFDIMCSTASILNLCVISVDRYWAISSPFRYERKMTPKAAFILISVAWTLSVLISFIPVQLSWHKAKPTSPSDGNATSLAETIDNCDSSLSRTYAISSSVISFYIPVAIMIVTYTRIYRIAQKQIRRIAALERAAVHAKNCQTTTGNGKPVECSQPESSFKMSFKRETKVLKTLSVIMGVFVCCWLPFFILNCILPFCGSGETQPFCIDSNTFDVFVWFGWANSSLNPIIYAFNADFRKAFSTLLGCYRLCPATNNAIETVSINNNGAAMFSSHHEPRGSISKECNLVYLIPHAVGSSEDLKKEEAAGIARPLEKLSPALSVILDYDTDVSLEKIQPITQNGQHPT
Freshly passaged cells are plated in 1536 well black, clear bottom plates at a density of 4000 cells/well in 3 ul of complete media containing 1x tetracycline inducer. After an overnight incubation at 30 C in 5% CO2, cells are loaded with 2 ul of the no wash Calcium Assay Kit (ABD Bioquest) and incubated at room temperature for 30 to 90 minutes. A 10 cycle (1 second/cycle) baseline measurement is taken and then the FDSS online 1536 pintool delivers 23 nl of compound library (as well as dopamine controls) to the plate. The plate is measured for kinetically at 1 cycle/sec for 180 seconds and is considered to be the agonist portion of the assay (eg, compounds which activate a positive calcium response during this portion are flagged as potential agonists). Following the 180 second read, 1 ul of an EC20 of dopamine is delivered by an onboard pipette head. Measurements are taken kinetically for an additional 180 seconds.
A general note: Calcium flux is commonly read through the fluorescence of an indicator in the cells.
Take `C[C@@H]1C(=O)NC2=Nc3cccc(Cl)c3CN21`: the result was inactive.
As for `CNCCC=C1c2ccccc2CCc2ccccc21`, the entry is “inactive”; as for `Oc1ccc(O)cc1`, “inactive”; as for `O=C1CCC(c2ccc(-n3ccnc3)cc2)=NN1`, “inactive”.
As for `COc1cc(NS(C)(=O)=O)ccc1Nc1c2ccccc2nc2ccccc12`, the entry is “inactive”; as for `COc1cc2c(cc1O)CC[C@@H]1[C@@H]2CC[C@]2(C)[C@@H](O)CC[C@@H]12`, “inactive”; as for `COC(=O)[C@H]1[C@H]2C[C@H]3c4[nH]c5ccccc5c4CCN3C[C@H]2CC[C@@H]1O`, “inactive”.
Turning to `C1CCc2nnnn2CC1`, the outcome was inactive.
Turning to `CC1(C)CCC(NC(=O)[C@@H](N)CCC(=O)O)CC1`, the result was inactive.
Take `N[C@H](CO)C(=O)O`: the outcome was inactive.
`CCCn1c(=O)[nH]c(=O)c2[nH]cnc21`: the outcome was inactive.
Under `CC(=O)O[C@H]1C[C@@H]2CC[C@@H]3[C@H](CC[C@@]4(C)[C@H]3C[C@H]([N+]3(C)CCCCC3)[C@@H]4OC(C)=O)[C@@]2(C)C[C@@H]1[N+]1(C)CCCCC1` stands “inactive”; under `CC(CCc1ccccc1)NCC(O)c1ccc(O)c(C(N)=O)c1` (stereo not drawn), “inactive”.
As to `CCC(NC(C)C)C(O)c1ccc(O)c(O)c1` (stereo not drawn), the outcome was inactive.
Regarding `Nc1cc(Cl)c(NC2=NCCN2)c(Cl)c1`, the outcome was inactive.
Under `C[C@]12CC[C@@H]3c4ccc(O)cc4CC[C@H]3[C@@H]1CC[C@@H]2O` stands “inactive”.
As for `N[C@@H](Cc1cnc[nH]1)C(=O)O`, the result was inactive.
Under `C[N+]1(CCCCC[N+]2(C)CCCC2)CCCC1` stands “inactive”; under `CC(C)COC(=O)OCN1C(=O)CN(CCN2CC(=O)N(COC(=O)OCC(C)C)C(=O)C2)CC1=O`, “inactive”; under `CNCCC(Oc1ccccc1C)c1ccccc1` (stereo not drawn), “inactive”.
Under `CCCC1O[C@@H]2C[C@H]3[C@@H]4CCC5=CC(=O)C=C[C@]5(C)[C@H]4[C@@H](O)C[C@]3(C)[C@]2(C(=O)CO)O1` (stereo partly drawn) stands “inactive”; under `CN1C2CCC1CC(OC(=O)c1c[nH]c3ccccc13)C2` (stereo not drawn), “inactive”.
As to `O=C(O)c1cc2cc(Cc3cccnc3)ccc2o1`, the outcome was inactive.

(Values after PubChem BioAssay (NCATS).)
